Measurements as given in PubChem BioAssay (Tox21).
Results filed as inconclusive are left out. Entries that show only a call come without a potency. The source made the active and inactive calls. Unless noted, calls come from the whole dose curve; as a rule, active = well fitted curve in the direction sought with a large enough effect in the repeat runs; inconclusive = weak or mixed curves; inactive = no such curve, though single readings can be large; an effect the other way counts as inactive or inconclusive.

What was measured:
[1] = qHTS assay to identify small molecule antagonists of the estrogen related receptor (ERR) signaling pathway - cell viability counter screen (AID 1224818); note: potency is the fitted concentration of half-maximal effect;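 note: viability measured after 17.5 h of compound exposure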
In short: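 Cytotoxicity counter screen: fluorescence from CellTiter-Fluor, added after 17.5 h compound exposure at 37 C and read 30 min later. ERR cell line seeded at 2,000 cells/well, preincubated 6 h before dosing.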

[2] = qHTS assay to identify small molecule antagonists of the estrogen related receptor (ERR) signaling pathway (AID 1224819; note: nearly all actives have a fitted effect of over 50% in size; note: potency is the fitted concentration of half-maximal effect)
In short: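 LOPAC library screened for antagonism as reduced One-Glo luminescence in ERR reporter cells (2,000/well). Compounds were added after 6 h pre-incubation and left 18 h at 37C; reading followed a 30 min room-temperature reagent step.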

[3] = qHTS assay to identify small molecule agonists of the estrogen related receptor (ERR) signaling pathway (AID 1224820); note: potency is the fitted concentration of half-maximal effect
In short: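 An ERR cell line provided by NTP was seeded at 2,000 cells per well and allowed to settle for 6 h before compounds in DMSO were added. After 18 h at 37 C, luciferase activity was measured by One-Glo luminescence.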

[4] = test system: estrogen-related receptor alpha (ERRalpha) with PGC-1alpha coactivator, human; experiment: qHTS assay to identify small molecule antagonists of the estrogen related receptor signaling pathway with the pleiotropic PPARgamma coactivator (PGC) (AID 1224821; calls by dose curve;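 note: series mostly up to about 46 µM; lower luminescence signal means antagonism of PGC/ERR signalling; nearly all actives have a fitted effect of over 50% in size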)
In short: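 A PGC/ERR cell line supplied by NTP is seeded, allowed 6 h at 37 C, and treated with test compounds in DMSO for 18 h. Signal is then measured as luciferase luminescence using One-Glo.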

[5] = qHTS assay to identify small molecule antagonists of the estrogen related receptor signaling pathway with the pleiotropic PPARgamma coactivator (PGC) cell viability counter screen (AID 1224822; note: potency is the fitted concentration of half-maximal effect)
In short: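 Viability counter-screen read by fluorescence intensity after 30 min with CellTiter-Fluor at 37 C; PGC/ERR reporter cells were exposed to compounds for 17.5 h at 37 C following a 6 h preincubation.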

[6] = qHTS assay to identify small molecule agonists of the estrogen related receptor signaling pathway with the pleiotropic PPARgamma coactivator (PGC) (AID 1224823); note: potency is the fitted concentration of half-maximal effect
In short: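 Compounds dissolved in DMSO are added by pin tool to PGC/ERR cells that have settled for 6 h, and incubation continues 18 h at 37 C. Reporter output is measured as One-Glo luminescence.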

SMILES	Potency [1]	Potency [2]	Potency [3]	Potency [4]	Potency [5]	Potency [6]
CCCCCCC/C=C\CCCCCCCCC(=O)O	inactive	inactive	inactive	inactive	inactive	–
CSc1ccccc1N1CCN(CCCCCC(=O)NC2CCCc3ccccc32)CC1 (centres undefined)	10.2 µM (active)	16.2 µM (active)	inactive	–	–	–
S=c1[nH]c(-c2ccccc2)cn1-c1ccccc1	inactive	inactive	inactive	inactive	inactive	–
Oc1cc(O)c2c(c1)O[C@H](c1ccc(O)c(O)c1)[C@@H](O)C2	inactive	–	–	–	–	–
C=CC1(C)CC(=O)C2(O)C(C)(O1)C(OC(C)=O)C(O)C1C(C)(C)CCC(O)C12C (centres undefined)	inactive	–	–	–	–	–
CN1CCc2cc(NC(=O)Nc3cccnc3)ccc21	inactive	inactive	9.08 µM (active)	inactive	inactive	–
COc1ccc2c(c1)CCC1C2CC[C@@]2(C)C1CC[C@@H]2NCCCCCCN1C(=O)CCC1=O (some centres undefined)	inactive	inactive	inactive	–	–	–
CC(=O)O[C@H]1CC2(C)[C@@H](C[C@@H](O)[C@H]3[C@@]4(C)CC[C@@H](O)[C@@H](C)[C@@H]4CC[C@@]32C)C1=C(CCC=C(C)C)C(=O)O (some centres undefined)	inactive	inactive	inactive	inactive	inactive	–
CNCCC=C1c2ccccc2CCc2ccccc21	inactive	inactive	inactive	inactive	inactive	–
COC1(C2=NCCN2)COc2ccccc2O1 (centres undefined)	inactive	inactive	inactive	inactive	inactive	–
N.N.N.N.N.N.N.N.N.N.N.N.N.N.O.O.[Cl-].[Cl-].[Cl-].[Cl-].[Cl-].[Cl-].[Ru+4].[Ru+5].[Ru+5]	inactive	–	–	–	–	–
Nc1nc(Cl)nc2c1ncn2[C@@H]1O[C@H](CO)C(O)[C@H]1O (some centres undefined)	inactive	inactive	inactive	inactive	inactive	–
CNc1ncnc2c1ncn2[C@@H]1O[C@H](CO)C(O)[C@H]1O (some centres undefined)	inactive	inactive	inactive	inactive	inactive	–
N.N.O=C(O)C1(C(=O)O)CCC1.[Pt+2]	inactive	–	–	–	–	–
CCCCCC[C@@H]([C@@H](C)O)n1cnc2c(N)ncnc21	inactive	inactive	inactive	inactive	inactive	–
COc1cc2c(cc1OC)C1CC(=O)C(CC(C)C)CN1CC2 (centres undefined)	inactive	–	–	–	–	–
[N-]=[N+]=Nc1ccc(C(=O)CSC[C@H](NC(=O)CC[C@H](N)C(=O)O)C(=O)NCC(=O)O)cc1	inactive	0.552 µM (active)	inactive	inactive	inactive	–
CCOC(=O)C(C)Oc1cccc2c(=O)n(CC(=O)Nc3ccc4c(c3)OCCO4)ccc12 (centres undefined)	inactive	inactive	inactive	inactive	inactive	–
O=S(=O)(c1cccc2c(Cl)cccc12)N1CCCNCC1	inactive	inactive	inactive	inactive	inactive	–
O=C1c2c(O)cc(O)cc2OC(c2ccc(O)c(O)c2)C1O (centres undefined)	inactive	inactive	inactive	inactive	inactive	–
COc1ccc(/C=C/C(=O)Nc2ccccc2C(=O)O)cc1OC	inactive	inactive	1.68 µM (active)	inactive	inactive	–
NC(=O)C1=CN(C2OC(COP(=O)(O)OP(=O)(O)OC[C@H]3O[C@@H](n4cnc5c(N)ncnc54)[C@H](OP(=O)(O)O)C3O)C(O)C2O)C=CC1 (some centres undefined)	inactive	inactive	inactive	inactive	inactive	–

SMILES	Potency [1]	Potency [2]	Potency [3]	Potency [4]	Potency [5]	Potency [6]
C[C@@H](c1ncncc1F)[C@](O)(Cn1cncn1)c1ccc(F)cc1F	inactive	inactive	inactive	inactive	inactive	–
O=C(Nc1ccc2[nH]ncc2c1)C1CCC1	inactive	inactive	12.8 µM (active)	inactive	inactive	–
CN1[C@@H](CC(=O)c2ccccc2)CCC[C@H]1C[C@H](O)c1ccccc1	inactive	inactive	inactive	inactive	inactive	–
CNCC[C@H](Oc1ccc(C(F)(F)F)cc1)c1ccccc1	inactive	–	–	–	–	–
CC(=O)SC1CC2=CC(=O)CC[C@]2(C)C2CC[C@@]3(C)C(CC[C@@]34CCC(=O)O4)C12 (some centres undefined)	inactive	–	–	–	–	–
NC(N)=N[C@@H](CCC(=O)O)C(=O)O	inactive	inactive	inactive	inactive	inactive	–
COc1cc(CNC(=O)CCCCCCC(C)C)ccc1O	inactive	inactive	inactive	inactive	inactive	–
O=C(O)C1CCCNC1 (centres undefined)	inactive	inactive	inactive	inactive	inactive	–
CCCCC#Cc1nc(NC)c2ncn([C@@H]3O[C@H](CO)[C@@H](O)C3O)c2n1 (some centres undefined)	inactive	inactive	inactive	inactive	inactive	–
Cc1cn([C@H]2CC(N=[N+]=[N-])[C@@H](CO)O2)c(=O)[nH]c1=O (some centres undefined)	inactive	inactive	inactive	inactive	–	–
Cc1nc2n(c(=O)c1CCN1CCC(c3noc4cc(F)ccc34)CC1)CCCC2O (centres undefined)	inactive	inactive	inactive	inactive	inactive	–
O=c1c2ccccc2nc2n1CCc1c-2[nH]c2ccccc12	inactive	inactive	2.28 µM (active)	inactive	inactive	–
NS(=O)(=O)c1cccc2c1c([N+](=O)[O-])cc1nc(O)c(O)nc12	inactive	inactive	inactive	inactive	inactive	–
C=C[C@H]1CN2CC[C@@H]1C[C@@H]2[C@@H](O)c1ccnc2ccc(OC)cc12	inactive	–	–	–	–	–
N#C/C(=C\c1ccc(O)c(O)c1)C(=O)NCCc1ccccc1	inactive	inactive	inactive	inactive	–	–
COC(=O)C(N)Cc1ccc(Cl)cc1 (centres undefined)	inactive	inactive	inactive	inactive	inactive	–
CCCCCCCCCCCCCCSCC(=O)O	inactive	inactive	inactive	inactive	inactive	inactive
Nc1nc2c(cnn2CCc2ccccc2)c2nc(-c3ccco3)nn12	inactive	inactive	inactive	inactive	inactive	inactive
CN1CCc2ccccc2Cc2[nH]c3ccccc3c2CC1	inactive	inactive	inactive	inactive	inactive	inactive
CNc1ncnc2c1ncn2[C@H]1C[C@H](OP(=O)(O)O)[C@@H](COP(=O)(O)O)O1	inactive	inactive	inactive	inactive	inactive	inactive
CCCCS(=N)(=O)CCC(N)C(=O)O (centres undefined)	inactive	inactive	inactive	inactive	inactive	inactive
O=c1c(O)c(-c2cc(O)c(O)c(O)c2)oc2cc(O)cc(O)c12	inactive	inactive	inactive	inactive	inactive	inactive

SMILES	Potency [1]	Potency [2]	Potency [3]	Potency [4]	Potency [5]	Potency [6]
CC(C)C[C@H](NC(=O)[C@H](O)[C@H](N)Cc1ccccc1)C(=O)O	inactive	inactive	inactive	inactive	inactive	inactive
NCCS(=O)O	inactive	inactive	inactive	inactive	inactive	inactive
O=C(O)Cc1c[nH]c2ccc(O)cc12	inactive	inactive	inactive	inactive	inactive	inactive
NC(=O)c1cccc(N)c1	inactive	inactive	inactive	inactive	inactive	inactive
NC(=O)CNCCC(c1ccccc1)c1ccccc1	inactive	inactive	inactive	inactive	inactive	inactive
NCCCCCCCCCCN	inactive	inactive	inactive	inactive	inactive	inactive
COc1ccccc1N1CCN(CCCNc2c(C)c(=O)n(C)c(=O)n2C)CC1	inactive	inactive	inactive	inactive	inactive	inactive
CCN(CC)CCn1c(=O)c(Cc2ccc(OC)cc2)nc2ccccc21	inactive	inactive	inactive	inactive	inactive	inactive
CCN(CC)CCCCNc1ncc2cc(-c3c(Cl)cccc3Cl)c(NC(=O)NC(C)(C)C)nc2n1	22 µM (active)	2.37 µM (active)	inactive	inactive	13.3 µM (active)	inactive
S=C(S)OC1CC2CC1C1CCCC21 (centres undefined)	inactive	inactive	inactive	inactive	inactive	inactive
COCc1nc2c([nH]1)c(=O)n(C)c(=O)n2CC(C)C	inactive	inactive	inactive	inactive	inactive	inactive
CCCC(CCC)C(=O)OC1CC2CCC(C1)[N+]2(C)C (centres undefined)	inactive	inactive	inactive	inactive	inactive	inactive
C[C@H]1CC2C3CCC4=CC(=O)C=C[C@]4(C)[C@@]3(Cl)[C@@H](O)C[C@]2(C)[C@@]1(O)C(=O)CO (some centres undefined)	inactive	inactive	inactive	inactive	inactive	inactive
O=c1cc(-c2ccccc2)oc2c(O)c(O)ccc12	inactive	inactive	inactive	inactive	inactive	inactive
Nc1ncnc2n[nH]c(Nc3ccc(F)cc3)c12	inactive	inactive	inactive	inactive	inactive	22.8 µM (active)
N[C@@H](CS(=O)O)C(=O)O	inactive	inactive	inactive	inactive	inactive	–
N=S(=O)(O)Cc1noc2ccccc12	inactive	inactive	inactive	inactive	inactive	inactive
NC(=O)CC[C@H](N)C(=O)O	inactive	inactive	inactive	inactive	inactive	inactive
N[C@@H](Cn1ccc(=O)c(O)c1)C(=O)O	inactive	inactive	inactive	inactive	inactive	inactive
N[C@H](C(=O)O)c1cc(O)cc(O)c1	inactive	inactive	inactive	inactive	inactive	inactive
CN1C2CCCC1CC(NC(=O)c1nn(C)c3ccccc13)C2 (centres undefined)	inactive	inactive	inactive	inactive	inactive	inactive
CCCn1c(=O)c2c(ncn2C)n(CCC)c1=O	inactive	inactive	inactive	inactive	inactive	inactive
